{
  "source": "PubChem BioAssay (EPA / NIEHS)",
  "note": "Activity calls are given as the source filed them. How the source made its calls: active means hit-call score of the fitted dose curve at least 0.9, where 1 is the maximum; inactive means score below 0.9.",
  "data": [
    {"test": "ATG_SREBP_CIS: Attagene CIS-FACTORIAL HepG2 Assay for human Sterol Regulatory Element Binding (SREBP) (AID 2282962)", "conditions": "HepG2 Attagene cis-factorial SREBP reporter, mRNA; actives raise or lower the signal", "protocol": "ATG_CIS is a cell-based, multiplexed-readout assay that uses HepG2, a human liver cell line, with measurements taken at 24 hours after chemical dosing in a 24-well plate.ATG_SREBP_CIS is one of 52 assay component(s) measured or calculated from the ATG_CIS assay. It is designed to make measurements of mRNA induction, a form of inducible reporter, as detected with fluorescence intensity signals by Reverse transcription polymerase chain reaction (RT-PCR) and Capillary electrophoresis technology.Data from the assay component ATG_SREBP_CIS was analyzed into 1 assay endpoint. This assay endpoint, ATG_SREBP_CIS, was analyzed with bidirectional fitting relative to DMSO as the negative control and baseline of activity. Using a type of inducible reporter, measures of mRNA for gain or loss-of-signal activity can be used to understand the reporter gene at the transcription factor-level as they relate to the gene SREBF1. Furthermore, this assay endpoint can be referred to as a primary readout, because this assay has produced multiple assay endpoints where this one serves a reporter gene function. To generalize the intended target to other relatable targets, this assay endpoint is annotated to the dna binding intended target family, where the subfamily is basic helix-loop-helix leucine zipper.\nHuman liver HepG2 cells are transiently transfected with multiple reporter transcription units (MRTUs) in 6-well plates using FuGene 6 reagent (Roche; 3 ml FuGene/1 mg DNA). The MRTU constructs are regulated by a cis-regulating element (promoter). […] A major difference between the CIS and TRANS system is that in CIS activities of endogenous TFs are measured, whereas the TRANS assay evaluates changes in activities of exogenous, chimeric NR-Gal4 proteins. […] At the end of 24 hour incubation, total RNA was isolated using TriZol reagent (Invitrogen). The isolated RNA is then reverse-transcribed using oligo(dT) primer and Mo-MLV reverse transcriptase (Invitrogen) with DNAse I (Ambion) treatment for 30 min. The one-tenth of the produced cDNA was amplified by PCR using Taq DNA polymerase (Invitrogen) and two reporter sequence-specific primers. The PCR products were fluorescently labeled by primer extension with 6-arboxyfluorescein (6-FAM) 5'-labeled reporter sequence-specific primer (2 min at 95 C, 20 s at 68 C and 10 min at 72 C) and these products were digested with 5U of HpaI (New England Biolabs) for 2h at 37 C. The fragments were purified using Qiaquick PCR columns (Qiagen), analyzed on an ABI 3130xL genetic analyzer (Applied Biosystems) with peak positions identified by using a set of X-rhodamine (ROX)-labeled MapMarker1000 molecular weight standards (BioVentures). The raw capillary electrophoresis data was processed using Attagraph software (Attagene).", "values": [
      {"smiles": "CNC(=O)Oc1ccc(N(C)C)c(C)c1", "outcome": "inactive"},
      {"smiles": "O=S(=O)(F)C(F)(F)C(F)(F)C(F)(F)C(F)(F)C(F)(F)C(F)(F)C(F)(F)C(F)(F)F", "outcome": "inactive"},
      {"smiles": "CCN(CC)c1ccccc1", "outcome": "inactive"},
      {"smiles": "CCOP(=O)(O)C(N)=O", "outcome": "inactive"},
      {"smiles": "CC(Cl)CN(C)C", "note": "(stereo not given)", "outcome": "inactive"},
      {"smiles": "O=S(=O)(c1ccc(O)cc1)c1ccc(O)cc1", "outcome": "inactive"},
      {"smiles": "CC(O)C#N", "note": "(stereo not given)", "outcome": "inactive"},
      {"smiles": "Nc1ccc2ccccc2c1", "outcome": "inactive"},
      {"smiles": "Cc1ccc2c(c1N)C(=O)c1ccccc1C2=O", "outcome": "inactive"},
      {"smiles": "ClC1=C(Cl)C2(Cl)C3C(Cl)C(Cl)CC3C1(Cl)C2(Cl)Cl", "note": "(stereo not given)", "outcome": "inactive"},
      {"smiles": "CC(C)Nc1ccc(Nc2ccccc2)cc1", "outcome": "inactive"},
      {"smiles": "O=C(O)C(F)(OC(F)(F)C(F)(F)C(F)(F)F)C(F)(F)F", "note": "(stereo not given)", "outcome": "inactive"},
      {"smiles": "CCOP(=S)(S)OCC", "outcome": "inactive"},
      {"smiles": "[N-]=[N+]=[N-]", "outcome": "inactive"},
      {"smiles": "CO/N=C(/C(=O)OC)c1ccccc1COc1ccccc1C", "outcome": "inactive"},
      {"smiles": "CCOP(=S)(OCC)SCSCC", "outcome": "inactive"},
      {"smiles": "CCOP(=S)(OCC)SCn1nnc2ccccc2c1=O", "outcome": "inactive"},
      {"smiles": "Nc1ccc(Cl)cc1", "outcome": "inactive"},
      {"smiles": "CSC(C)(C)C=NO", "outcome": "inactive"},
      {"smiles": "CCCCc1ccccc1", "outcome": "inactive"},
      {"smiles": "N#Cc1c(-c2ccc(Cl)cc2)[nH]c(C(F)(F)F)c1Br", "AC50": "0.274 µM (active)"},
      {"smiles": "O=P(Oc1ccccc1)(Oc1ccccc1)Oc1ccccc1", "AC50": "16.7 µM (active)"},
      {"smiles": "CN(C)C(=O)Cl", "outcome": "inactive"},
      {"smiles": "N#C/C=C/c1ccccc1", "outcome": "inactive"},
      {"smiles": "N#Cc1cc([N+](=O)[O-])ccc1N", "outcome": "inactive"},
      {"smiles": "OCC1CO1", "note": "(stereo not given)", "outcome": "inactive"},
      {"smiles": "CC(C)(C)N(NC(=O)c1ccc(Cl)cc1)C(=O)c1ccccc1", "outcome": "inactive"},
      {"smiles": "CCOc1ccc(C(C)(C)COCc2cccc(Oc3ccccc3)c2)cc1", "outcome": "inactive"},
      {"smiles": "c1cc2c3c(cccc3c1)CC2", "outcome": "inactive"},
      {"smiles": "C=C(C)C(=O)OCC1CO1", "note": "(stereo not given)", "outcome": "inactive"},
      {"smiles": "Cc1c([N+](=O)[O-])cc2c(c1[N+](=O)[O-])C(C)(C)CC2(C)C", "AC50": "7.71 µM (active)"},
      {"smiles": "OCC(F)(F)OC(F)(F)C(F)(F)OC(F)(F)CO", "outcome": "inactive"},
      {"smiles": "O=c1ssc(Cl)c1Cl", "outcome": "inactive"},
      {"smiles": "Cc1ccc(C(=O)Cl)cc1", "outcome": "inactive"},
      {"smiles": "O=C(O)CF", "outcome": "inactive"},
      {"smiles": "CCOP(=S)(NC(C)C)Oc1ccccc1C(=O)OC(C)C", "note": "(stereo not given)", "outcome": "inactive"},
      {"smiles": "N#Cc1ccc(O)cc1", "outcome": "inactive"},
      {"smiles": "Cn1[nH]nnc1=S", "outcome": "inactive"},
      {"smiles": "O=P1(N(CCCl)CCCl)NCCCO1", "note": "(stereo not given)", "outcome": "inactive"},
      {"smiles": "CC1=C(C(=O)Nc2ccccc2)S(=O)(=O)CCO1", "outcome": "inactive"}
    ]}
  ]
}
